# Assay results from publication PMC7862700, “An all-to-all approach to the identification of sequence-specific readers for epigenetic DNA modifications on cytosine”.
# Legend:
# Experiment in all cases: DAPPL (digital affinity profiling via proximity ligation, sequencing); 10 mM Tris-HCl pH 7.5, 50 mM NaCl, 1 mM DTT, 4% glycerol, room temperature, 30 min; GST-TFs on glutathione beads, 16-mer random dsDNA library, 0.1% formaldehyde crosslink after washing; high values mean tight binding
# FLI1 = biological target: T1, FLI1 (Homo sapiens, UniProt Q01543 1-452); conditions: protein: recombinant; tags: N-terminal GST; dsDNA, one strand shown
# T1 sequence: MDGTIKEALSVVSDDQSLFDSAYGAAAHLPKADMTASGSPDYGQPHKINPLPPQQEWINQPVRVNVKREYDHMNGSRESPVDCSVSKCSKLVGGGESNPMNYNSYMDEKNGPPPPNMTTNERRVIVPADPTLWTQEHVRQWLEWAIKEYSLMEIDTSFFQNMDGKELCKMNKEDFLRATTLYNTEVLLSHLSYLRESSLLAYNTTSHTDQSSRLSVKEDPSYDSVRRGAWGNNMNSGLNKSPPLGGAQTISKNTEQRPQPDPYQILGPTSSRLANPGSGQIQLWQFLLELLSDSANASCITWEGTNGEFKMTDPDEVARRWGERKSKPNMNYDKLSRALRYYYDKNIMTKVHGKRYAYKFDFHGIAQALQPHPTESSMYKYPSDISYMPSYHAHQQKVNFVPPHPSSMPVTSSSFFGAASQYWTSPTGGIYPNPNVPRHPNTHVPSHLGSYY
# In short: (§1)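 Beads coated with glutathione captured GST-fused human transcription factors that had been expressed in yeast, and the factors were then given DNA barcodes and pooled with a tag-only sample. The pools were incubated with 200 nmole of a random double-stranded 16-mer DNA library in Tris/NaCl/DTT/glycerol buffer for 30 min at room temperature, washed, crosslinked with 0.1% formaldehyde and proximity-ligated with BsaI/T4 ligase at 37 °C for 1 h. PCR amplification and Illumina NextSeq500 sequencing came last. Binding signal is each hexamer's read frequency for a factor divided by its frequency for the tag-only sample.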
# GABPA = biological target: T2, GABPA (Homo sapiens, UniProt Q06546 1-454); conditions: protein: recombinant; tags: N-terminal GST; dsDNA, one strand shown
# T2 sequence: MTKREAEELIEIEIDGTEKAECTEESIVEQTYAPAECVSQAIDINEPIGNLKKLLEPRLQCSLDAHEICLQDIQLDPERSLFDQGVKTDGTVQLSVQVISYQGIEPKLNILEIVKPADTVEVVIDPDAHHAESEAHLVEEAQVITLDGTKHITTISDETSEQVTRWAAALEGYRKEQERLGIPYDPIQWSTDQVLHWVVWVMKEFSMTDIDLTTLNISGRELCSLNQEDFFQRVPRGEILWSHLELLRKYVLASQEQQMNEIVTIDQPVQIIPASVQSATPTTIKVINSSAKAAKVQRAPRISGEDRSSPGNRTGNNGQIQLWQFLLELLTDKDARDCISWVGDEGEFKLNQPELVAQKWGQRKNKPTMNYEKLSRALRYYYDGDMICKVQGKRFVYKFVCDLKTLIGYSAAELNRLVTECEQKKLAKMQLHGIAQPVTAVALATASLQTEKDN
# In short: as §1
# ELF1 = ELF1 (Homo sapiens, UniProt P32519 1-619); conditions: protein: recombinant; tags: N-terminal GST; dsDNA, one strand shown
# In short: as §1
# EHF = biological target: T3, EHF (Homo sapiens, UniProt Q9NZC4 1-300); conditions: protein: recombinant; tags: N-terminal GST; dsDNA, one strand shown
# T3 sequence: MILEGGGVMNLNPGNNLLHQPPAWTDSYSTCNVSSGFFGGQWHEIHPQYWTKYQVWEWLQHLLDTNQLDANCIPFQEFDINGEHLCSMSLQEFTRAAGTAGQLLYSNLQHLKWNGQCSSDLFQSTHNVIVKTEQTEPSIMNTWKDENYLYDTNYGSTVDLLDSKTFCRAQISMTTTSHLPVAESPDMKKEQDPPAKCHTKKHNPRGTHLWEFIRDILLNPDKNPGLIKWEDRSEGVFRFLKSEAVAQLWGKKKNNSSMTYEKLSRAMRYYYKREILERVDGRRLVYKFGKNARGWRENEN
# In short: as §1
# SPIB = SPIB (Homo sapiens, UniProt Q01892 1-262); conditions: protein: recombinant; tags: N-terminal GST; dsDNA, one strand shown
# In short: as §1
# ELK3 = biological target: T4, ELK3 (Homo sapiens, UniProt P41970 1-407); conditions: protein: recombinant; tags: N-terminal GST; dsDNA, one strand shown
# T4 sequence: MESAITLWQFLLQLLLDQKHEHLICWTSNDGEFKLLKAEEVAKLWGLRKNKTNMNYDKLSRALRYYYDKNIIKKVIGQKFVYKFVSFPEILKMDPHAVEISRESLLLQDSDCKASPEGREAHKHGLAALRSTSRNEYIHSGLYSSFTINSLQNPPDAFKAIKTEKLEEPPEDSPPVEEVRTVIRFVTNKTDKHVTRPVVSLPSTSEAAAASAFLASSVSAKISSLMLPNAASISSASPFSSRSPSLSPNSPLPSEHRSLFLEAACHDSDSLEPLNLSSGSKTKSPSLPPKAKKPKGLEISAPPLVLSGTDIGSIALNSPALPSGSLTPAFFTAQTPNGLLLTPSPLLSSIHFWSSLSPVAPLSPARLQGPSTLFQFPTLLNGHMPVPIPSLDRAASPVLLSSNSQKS
# In short: as §1
# FEV = biological target: T5, FEV (Homo sapiens, UniProt Q99581 1-238); conditions: protein: recombinant; tags: N-terminal GST; dsDNA, one strand shown
# T5 sequence: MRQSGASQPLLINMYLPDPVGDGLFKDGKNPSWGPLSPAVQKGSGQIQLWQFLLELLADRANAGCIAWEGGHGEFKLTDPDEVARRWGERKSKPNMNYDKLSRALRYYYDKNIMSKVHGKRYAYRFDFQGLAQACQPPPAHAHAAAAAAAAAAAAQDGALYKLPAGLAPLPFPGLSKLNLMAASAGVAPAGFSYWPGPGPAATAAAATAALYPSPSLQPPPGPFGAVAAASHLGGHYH
# In short: as §1
# ETV5 = ETV5 (Homo sapiens, UniProt P41161 1-510); conditions: protein: recombinant; tags: N-terminal GST; dsDNA, one strand shown
# In short: as §1
# HSF1 = HSF1 (Homo sapiens, UniProt Q00613 1-529); conditions: protein: recombinant; tags: N-terminal GST; chain copies: 3; dsDNA, one strand shown
# In short: as §1
# SPIC = biological target: T6, SPIC (Homo sapiens, UniProt Q8N5J4 1-248); conditions: protein: recombinant; tags: N-terminal GST; dsDNA, one strand shown
# T6 sequence: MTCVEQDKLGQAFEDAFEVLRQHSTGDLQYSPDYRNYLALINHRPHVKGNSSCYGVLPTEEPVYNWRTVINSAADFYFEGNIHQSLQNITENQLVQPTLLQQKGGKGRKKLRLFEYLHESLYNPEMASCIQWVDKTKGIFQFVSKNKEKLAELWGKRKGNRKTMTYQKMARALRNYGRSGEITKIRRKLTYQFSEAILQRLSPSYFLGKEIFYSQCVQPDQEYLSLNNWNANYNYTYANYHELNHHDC
# In short: as §1
# ELK4 = biological target: T7, ELK4 (Homo sapiens, UniProt P28324-2 1-405); conditions: protein: recombinant; tags: N-terminal GST; dsDNA, one strand shown
# T7 sequence: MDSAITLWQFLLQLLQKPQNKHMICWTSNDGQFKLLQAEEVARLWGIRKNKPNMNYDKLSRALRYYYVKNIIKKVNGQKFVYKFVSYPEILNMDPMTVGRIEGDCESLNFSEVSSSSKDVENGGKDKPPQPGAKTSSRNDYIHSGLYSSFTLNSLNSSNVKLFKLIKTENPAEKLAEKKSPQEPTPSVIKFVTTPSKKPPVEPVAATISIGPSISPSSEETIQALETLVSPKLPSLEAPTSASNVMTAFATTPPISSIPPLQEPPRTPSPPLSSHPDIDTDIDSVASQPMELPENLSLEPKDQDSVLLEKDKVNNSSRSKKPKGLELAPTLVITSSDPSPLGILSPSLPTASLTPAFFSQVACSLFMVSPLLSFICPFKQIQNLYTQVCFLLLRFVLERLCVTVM
# In short: as §1
# ETV2 = biological target: T8, ETV2 (Homo sapiens, UniProt O00321 1-342); conditions: protein: recombinant; tags: N-terminal GST; dsDNA, one strand shown
# T8 sequence: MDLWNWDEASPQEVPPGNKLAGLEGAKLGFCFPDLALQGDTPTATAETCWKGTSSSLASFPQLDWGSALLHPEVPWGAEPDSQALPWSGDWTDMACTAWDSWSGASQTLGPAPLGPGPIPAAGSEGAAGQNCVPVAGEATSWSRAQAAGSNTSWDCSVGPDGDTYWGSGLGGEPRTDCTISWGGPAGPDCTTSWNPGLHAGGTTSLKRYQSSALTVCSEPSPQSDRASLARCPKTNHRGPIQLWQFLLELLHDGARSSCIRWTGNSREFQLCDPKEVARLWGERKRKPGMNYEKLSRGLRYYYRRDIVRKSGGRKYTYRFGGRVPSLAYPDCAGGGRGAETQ
# In short: as §1
# ELF3 = biological target: T9, ELF3 (Homo sapiens, UniProt P78545 1-371); conditions: protein: recombinant; tags: N-terminal GST; dsDNA, one strand shown
# T9 sequence: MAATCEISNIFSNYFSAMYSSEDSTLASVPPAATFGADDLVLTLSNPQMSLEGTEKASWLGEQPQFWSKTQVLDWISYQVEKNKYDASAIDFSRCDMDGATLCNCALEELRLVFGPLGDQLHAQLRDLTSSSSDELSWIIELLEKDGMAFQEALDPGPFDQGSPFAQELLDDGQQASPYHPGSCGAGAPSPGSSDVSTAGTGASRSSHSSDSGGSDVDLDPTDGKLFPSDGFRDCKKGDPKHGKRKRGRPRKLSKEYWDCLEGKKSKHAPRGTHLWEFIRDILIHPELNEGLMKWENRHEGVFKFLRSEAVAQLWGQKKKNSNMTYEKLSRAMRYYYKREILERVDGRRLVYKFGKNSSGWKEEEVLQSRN
# In short: as §1
# CRX = CRX (Homo sapiens, UniProt O43186 1-299); conditions: protein: recombinant; tags: N-terminal GST; dsDNA, one strand shown
# In short: as §1
# Sequence of ETV5 (P41161 whole entry): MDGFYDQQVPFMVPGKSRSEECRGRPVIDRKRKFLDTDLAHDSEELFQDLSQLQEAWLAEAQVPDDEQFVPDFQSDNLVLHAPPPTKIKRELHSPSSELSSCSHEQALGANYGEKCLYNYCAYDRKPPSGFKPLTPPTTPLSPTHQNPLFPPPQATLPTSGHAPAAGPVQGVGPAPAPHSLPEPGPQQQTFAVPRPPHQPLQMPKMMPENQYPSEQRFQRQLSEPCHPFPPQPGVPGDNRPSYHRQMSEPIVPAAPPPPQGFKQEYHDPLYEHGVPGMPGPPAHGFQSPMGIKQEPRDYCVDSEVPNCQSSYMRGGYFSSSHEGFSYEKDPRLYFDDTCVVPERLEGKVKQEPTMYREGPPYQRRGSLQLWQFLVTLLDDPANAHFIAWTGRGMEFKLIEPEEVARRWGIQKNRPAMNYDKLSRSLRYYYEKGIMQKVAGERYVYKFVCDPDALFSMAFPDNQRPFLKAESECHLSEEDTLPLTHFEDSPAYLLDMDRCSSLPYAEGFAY
# Sequence of SPIB (Q01892 whole entry): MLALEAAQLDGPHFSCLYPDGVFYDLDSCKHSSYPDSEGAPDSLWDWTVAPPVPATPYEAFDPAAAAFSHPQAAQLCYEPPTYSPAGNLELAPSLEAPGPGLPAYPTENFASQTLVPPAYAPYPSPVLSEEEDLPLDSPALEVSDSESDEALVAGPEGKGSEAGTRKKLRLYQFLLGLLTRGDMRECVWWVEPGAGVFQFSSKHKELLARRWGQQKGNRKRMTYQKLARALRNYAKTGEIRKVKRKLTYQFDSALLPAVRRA
# Sequence of CRX (O43186 whole entry): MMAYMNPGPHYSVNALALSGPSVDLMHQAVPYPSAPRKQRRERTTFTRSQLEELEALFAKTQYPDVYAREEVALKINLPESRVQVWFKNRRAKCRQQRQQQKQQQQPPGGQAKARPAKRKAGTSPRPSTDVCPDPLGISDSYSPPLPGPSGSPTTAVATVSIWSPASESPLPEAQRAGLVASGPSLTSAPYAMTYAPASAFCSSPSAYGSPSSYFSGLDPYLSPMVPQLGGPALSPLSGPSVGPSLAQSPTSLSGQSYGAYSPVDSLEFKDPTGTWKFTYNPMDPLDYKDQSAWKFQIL
# Sequence of ELF1 (P32519 whole entry): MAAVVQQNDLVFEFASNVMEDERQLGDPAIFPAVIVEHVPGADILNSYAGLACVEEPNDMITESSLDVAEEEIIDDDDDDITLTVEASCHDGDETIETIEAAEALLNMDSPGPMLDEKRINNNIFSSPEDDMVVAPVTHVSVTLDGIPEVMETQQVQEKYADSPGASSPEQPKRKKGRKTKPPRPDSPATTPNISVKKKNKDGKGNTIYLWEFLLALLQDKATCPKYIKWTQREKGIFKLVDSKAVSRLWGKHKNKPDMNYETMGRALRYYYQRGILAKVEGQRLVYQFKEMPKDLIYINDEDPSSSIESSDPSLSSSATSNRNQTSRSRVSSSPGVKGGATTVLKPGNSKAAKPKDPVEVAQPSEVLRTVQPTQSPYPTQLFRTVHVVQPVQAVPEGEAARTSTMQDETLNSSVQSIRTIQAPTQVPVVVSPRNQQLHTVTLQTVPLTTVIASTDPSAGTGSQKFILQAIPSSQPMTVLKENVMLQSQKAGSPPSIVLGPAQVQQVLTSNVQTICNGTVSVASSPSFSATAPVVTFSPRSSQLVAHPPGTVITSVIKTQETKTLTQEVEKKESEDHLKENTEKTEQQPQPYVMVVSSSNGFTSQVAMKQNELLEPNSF
# Sequence of HSF1 (Q00613 whole entry): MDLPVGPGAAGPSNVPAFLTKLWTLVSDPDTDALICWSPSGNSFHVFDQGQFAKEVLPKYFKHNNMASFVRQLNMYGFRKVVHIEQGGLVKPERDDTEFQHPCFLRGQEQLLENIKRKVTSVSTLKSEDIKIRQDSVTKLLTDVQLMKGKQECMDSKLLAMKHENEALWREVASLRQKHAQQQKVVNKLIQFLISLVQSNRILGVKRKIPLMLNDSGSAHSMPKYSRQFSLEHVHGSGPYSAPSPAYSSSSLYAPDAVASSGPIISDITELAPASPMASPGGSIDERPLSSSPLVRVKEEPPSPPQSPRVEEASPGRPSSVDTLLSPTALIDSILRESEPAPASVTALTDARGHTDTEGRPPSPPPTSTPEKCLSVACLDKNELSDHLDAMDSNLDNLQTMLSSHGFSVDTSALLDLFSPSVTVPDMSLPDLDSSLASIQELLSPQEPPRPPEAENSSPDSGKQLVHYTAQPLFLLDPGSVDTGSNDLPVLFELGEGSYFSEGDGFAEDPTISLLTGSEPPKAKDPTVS
sequence,measurement,setting,value
AAGGCT,binding signal,FLI1,"1.03 fold enrichment (6-mer frequency, TF over GST control)"
same,binding signal,GABPA,"1.12 fold enrichment (6-mer frequency, TF over GST control)"
same,binding signal,ELF1,"1.1 fold enrichment (6-mer frequency, TF over GST control)"
same,binding signal,EHF,"1.02 fold enrichment (6-mer frequency, TF over GST control)"
same,binding signal,SPIB,"1.01 fold enrichment (6-mer frequency, TF over GST control)"
same,binding signal,ELK3,"1.1 fold enrichment (6-mer frequency, TF over GST control)"
same,binding signal,FEV,"1.05 fold enrichment (6-mer frequency, TF over GST control)"
same,binding signal,ETV5,"1.01 fold enrichment (6-mer frequency, TF over GST control)"
same,binding signal,HSF1,"1.1 fold enrichment (6-mer frequency, TF over GST control)"
same,binding signal,SPIC,"1.06 fold enrichment (6-mer frequency, TF over GST control)"
same,binding signal,ELK4,"1 fold enrichment (6-mer frequency, TF over GST control)"
same,binding signal,ETV2,"1.15 fold enrichment (6-mer frequency, TF over GST control)"
same,binding signal,ELF3,"1.02 fold enrichment (6-mer frequency, TF over GST control)"
same,binding signal,CRX,"1.43 fold enrichment (6-mer frequency, TF over GST control)"
